By inhibition is commonly meant the relative decrease from the control value, in per cent.

For 16 compounds, inhibition results are on record in ChEMBL document CHEMBL1961873, “Compounds: GSK PKIS; Assays: Nanosyn kinase panel” (2012).

The target in assay [1] is Platelet-derived growth factor receptor beta (Homo sapiens) (UniProt P09619). As to conditions: at 1 µM.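 Further: each value is a mean percent inhibition.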
The target of assay [2] is Tyrosine-protein kinase FRK (Homo sapiens) (UniProt P42685). As to conditions: at 0.1 µM.
The target is the same in assay [3]. The conditions noted are these: at 1 µM.
The target in assay [4] is Protein-tyrosine kinase 2-beta (Homo sapiens) (UniProt Q14289). As to conditions: at 0.1 µM.
Assay [5] has the same target. As to conditions: at 1 µM.
Assay [6] has as its target Proto-oncogene tyrosine-protein kinase receptor Ret (Homo sapiens) (UniProt P07949). As to conditions: at 0.1 µM.
The target is the same in assay [7]. The conditions noted are these: at 1 µM.
The test system of assay [8] is Proto-oncogene tyrosine-protein kinase receptor Ret (Homo sapiens), P07949 [V804L]. The conditions noted are these: at 0.1 µM.
The test system is the same in assay [9]. The conditions noted are these: at 1 µM.
For assay [10], the system named is Proto-oncogene tyrosine-protein kinase receptor Ret (Homo sapiens), P07949 [Y791F]. As to conditions: at 0.1 µM.
Chain of Proto-oncogene tyrosine-protein kinase receptor Ret (Homo sapiens), P07949 [Y791F] (P07949 whole entry Y791F): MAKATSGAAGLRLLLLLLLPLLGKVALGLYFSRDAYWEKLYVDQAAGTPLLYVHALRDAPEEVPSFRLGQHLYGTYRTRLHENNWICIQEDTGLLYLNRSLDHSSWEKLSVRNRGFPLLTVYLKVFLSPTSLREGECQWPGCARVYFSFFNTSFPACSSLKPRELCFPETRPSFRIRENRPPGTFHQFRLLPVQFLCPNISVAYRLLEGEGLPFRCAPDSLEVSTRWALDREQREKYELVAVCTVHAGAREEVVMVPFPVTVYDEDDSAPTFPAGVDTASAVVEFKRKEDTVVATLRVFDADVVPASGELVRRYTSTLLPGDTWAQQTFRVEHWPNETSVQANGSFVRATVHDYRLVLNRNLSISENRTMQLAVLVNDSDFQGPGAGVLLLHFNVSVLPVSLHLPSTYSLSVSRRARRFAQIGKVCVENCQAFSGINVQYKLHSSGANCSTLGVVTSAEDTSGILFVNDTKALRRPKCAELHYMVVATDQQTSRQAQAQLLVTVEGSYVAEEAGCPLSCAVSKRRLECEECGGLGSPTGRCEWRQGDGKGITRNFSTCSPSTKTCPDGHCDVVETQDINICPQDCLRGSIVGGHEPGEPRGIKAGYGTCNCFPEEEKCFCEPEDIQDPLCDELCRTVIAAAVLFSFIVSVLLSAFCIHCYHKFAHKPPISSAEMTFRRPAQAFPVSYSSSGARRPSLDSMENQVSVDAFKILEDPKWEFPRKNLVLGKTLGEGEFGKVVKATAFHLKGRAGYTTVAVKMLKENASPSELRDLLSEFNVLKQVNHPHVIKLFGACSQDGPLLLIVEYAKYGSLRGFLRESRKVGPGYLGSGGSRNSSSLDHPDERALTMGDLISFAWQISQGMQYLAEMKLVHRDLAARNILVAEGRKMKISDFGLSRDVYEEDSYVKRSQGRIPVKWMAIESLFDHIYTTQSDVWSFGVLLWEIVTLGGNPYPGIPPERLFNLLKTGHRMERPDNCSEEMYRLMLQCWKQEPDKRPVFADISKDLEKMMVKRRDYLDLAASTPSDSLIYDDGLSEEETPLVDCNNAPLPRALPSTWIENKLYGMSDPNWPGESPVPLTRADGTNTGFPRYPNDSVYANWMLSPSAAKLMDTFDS

Chain of Protein-tyrosine kinase 2-beta (Homo sapiens) (Q14289 whole entry, looked up): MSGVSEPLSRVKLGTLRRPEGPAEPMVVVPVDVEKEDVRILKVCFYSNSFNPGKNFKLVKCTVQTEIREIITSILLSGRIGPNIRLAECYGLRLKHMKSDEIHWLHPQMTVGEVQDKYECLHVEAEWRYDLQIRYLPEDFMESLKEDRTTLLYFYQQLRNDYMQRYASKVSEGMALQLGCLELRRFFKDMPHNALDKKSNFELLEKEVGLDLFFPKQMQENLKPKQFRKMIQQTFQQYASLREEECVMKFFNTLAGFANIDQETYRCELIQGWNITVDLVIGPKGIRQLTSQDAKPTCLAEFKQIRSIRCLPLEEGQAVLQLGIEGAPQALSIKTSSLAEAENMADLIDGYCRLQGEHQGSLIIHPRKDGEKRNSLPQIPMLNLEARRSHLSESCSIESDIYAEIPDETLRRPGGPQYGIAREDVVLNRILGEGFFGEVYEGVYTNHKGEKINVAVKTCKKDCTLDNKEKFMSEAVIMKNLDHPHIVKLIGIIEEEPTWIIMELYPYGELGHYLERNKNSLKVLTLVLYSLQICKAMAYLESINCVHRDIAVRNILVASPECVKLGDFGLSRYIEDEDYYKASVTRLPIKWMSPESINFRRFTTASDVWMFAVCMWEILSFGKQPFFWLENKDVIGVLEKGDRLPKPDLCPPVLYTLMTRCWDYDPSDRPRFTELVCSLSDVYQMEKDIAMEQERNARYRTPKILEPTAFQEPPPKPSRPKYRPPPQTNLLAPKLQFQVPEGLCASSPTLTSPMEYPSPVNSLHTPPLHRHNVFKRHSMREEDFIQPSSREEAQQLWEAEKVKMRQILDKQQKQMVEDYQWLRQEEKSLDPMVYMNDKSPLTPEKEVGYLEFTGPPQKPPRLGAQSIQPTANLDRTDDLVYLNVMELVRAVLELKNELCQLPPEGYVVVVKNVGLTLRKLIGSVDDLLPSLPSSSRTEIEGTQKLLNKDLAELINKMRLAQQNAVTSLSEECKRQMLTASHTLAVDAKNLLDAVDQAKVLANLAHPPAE
Chain of Platelet-derived growth factor receptor beta (Homo sapiens) (P09619 whole entry): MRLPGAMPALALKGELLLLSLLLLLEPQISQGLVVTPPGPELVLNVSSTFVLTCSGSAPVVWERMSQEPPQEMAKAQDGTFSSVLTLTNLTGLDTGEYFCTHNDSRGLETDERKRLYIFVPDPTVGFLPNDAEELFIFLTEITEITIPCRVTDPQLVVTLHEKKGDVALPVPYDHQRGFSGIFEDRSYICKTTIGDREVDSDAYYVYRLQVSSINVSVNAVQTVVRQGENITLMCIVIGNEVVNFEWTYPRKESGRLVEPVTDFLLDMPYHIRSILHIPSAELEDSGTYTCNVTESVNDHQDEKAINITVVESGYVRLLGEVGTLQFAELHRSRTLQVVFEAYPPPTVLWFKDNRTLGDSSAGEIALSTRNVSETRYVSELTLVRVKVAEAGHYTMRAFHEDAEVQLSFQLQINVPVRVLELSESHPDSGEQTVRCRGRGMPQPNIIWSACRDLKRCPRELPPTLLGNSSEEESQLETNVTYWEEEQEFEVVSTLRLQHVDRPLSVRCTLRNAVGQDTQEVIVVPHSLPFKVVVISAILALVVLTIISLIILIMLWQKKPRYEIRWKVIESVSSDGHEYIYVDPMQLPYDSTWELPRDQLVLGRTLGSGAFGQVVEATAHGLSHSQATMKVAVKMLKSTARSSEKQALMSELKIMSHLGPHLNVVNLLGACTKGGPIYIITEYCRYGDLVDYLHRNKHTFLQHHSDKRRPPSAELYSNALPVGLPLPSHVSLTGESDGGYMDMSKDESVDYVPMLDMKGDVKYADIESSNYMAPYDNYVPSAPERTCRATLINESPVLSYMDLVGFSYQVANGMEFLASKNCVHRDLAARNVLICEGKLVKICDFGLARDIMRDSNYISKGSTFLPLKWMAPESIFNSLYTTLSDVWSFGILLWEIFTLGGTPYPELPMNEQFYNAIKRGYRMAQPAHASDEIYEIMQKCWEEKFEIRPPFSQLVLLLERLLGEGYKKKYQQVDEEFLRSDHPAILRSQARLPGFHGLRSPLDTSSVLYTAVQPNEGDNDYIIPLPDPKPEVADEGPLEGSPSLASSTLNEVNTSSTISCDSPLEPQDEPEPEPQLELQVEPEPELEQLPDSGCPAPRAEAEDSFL
Chain of Tyrosine-protein kinase FRK (Homo sapiens) (P42685 whole entry): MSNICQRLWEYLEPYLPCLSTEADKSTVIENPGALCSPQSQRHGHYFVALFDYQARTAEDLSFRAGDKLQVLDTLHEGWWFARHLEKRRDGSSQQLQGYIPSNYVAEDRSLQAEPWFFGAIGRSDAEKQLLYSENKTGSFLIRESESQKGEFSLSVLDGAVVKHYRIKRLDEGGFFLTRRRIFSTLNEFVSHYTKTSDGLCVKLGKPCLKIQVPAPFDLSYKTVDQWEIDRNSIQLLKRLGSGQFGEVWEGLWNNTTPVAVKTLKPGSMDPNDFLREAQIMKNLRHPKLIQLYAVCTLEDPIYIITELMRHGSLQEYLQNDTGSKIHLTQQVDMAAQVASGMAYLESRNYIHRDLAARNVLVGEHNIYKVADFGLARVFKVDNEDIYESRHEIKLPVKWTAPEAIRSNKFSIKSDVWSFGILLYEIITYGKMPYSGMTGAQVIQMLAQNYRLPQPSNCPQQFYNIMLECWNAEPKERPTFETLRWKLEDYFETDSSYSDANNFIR
Chain of Proto-oncogene tyrosine-protein kinase receptor Ret (Homo sapiens) (P07949 whole entry): as the sequence (P07949 whole entry Y791F) above, with F791Y counted along it
Chain of Proto-oncogene tyrosine-protein kinase receptor Ret (Homo sapiens), P07949 [V804L] (P07949 whole entry V804L): as the sequence (P07949 whole entry Y791F) above, with F791Y, V804L counted along it

Turning to `CS(=O)(=O)CCNCc1ccc(-c2ccc3ncnc(Nc4ccc(OCc5cccc(F)c5)c(C(F)(F)F)c4)c3c2)o1`, the inhibition in assay [1] is 1.85%; in assay [2] it was 2.17%; in assay [3], 3.48%; in [4] it was 9.54%; in assay [5], 10.4%; in assay [6], 6.1%. Further, the inhibition in assay [7] was found to be 3.78%; in [8], 1.9%; in [9] it was 4.58%; in assay [10] it was 2.66%.
As to `CCn1c(-c2nonc2N)nc2ccncc21`, the inhibition in [1] was 5.63%; in assay [2], 0.98%; in assay [3], 0.17%; in assay [4], 3.23%; in assay [5] it was 7.52%; in assay [6], 2.99%. In addition, the inhibition in assay [7] is 5.58%; in assay [8], 4.69%; in [9], -1.85%; in assay [10] it was 1.52%.
Turning to `O=C1NC(=O)C(c2ccccc2Cl)=C1Nc1cccc(O)c1`, the inhibition in assay [1] is 3.43%; in assay [2], 0.88%; in assay [3] it was 0.39%; in assay [4], 5.7%; in assay [5] it was 8.51%; in [6], 1.55%. The inhibition was 7.91% in assay [7], 3.61% in assay [8], 2.98% in assay [9] and 2.99% in [10].
For `CCn1c(-c2nonc2N)nc2cncc(C(=O)N3CC[C@H](N)C3)c21`, the inhibition in [1] was found to be 10.7%; in assay [2] it was 3.16%; in assay [3], 2.04%; in assay [4], 10.8%; in assay [5] it was 7.69%; in assay [6] it was 5.56%. In addition, the inhibition in assay [7] amounted to 4.11%; in [8], 3.46%; in assay [9], 4.03%; in assay [10], 4.17%.
Take `CCN1CCC(CC(=O)Nc2n[nH]c3nc(-c4cccs4)c(Br)cc23)CC1`: the inhibition was 14.4% in [1]; -1.17% in assay [2]; -0.21% in assay [3]; -9.91% in assay [4]; 1.65% in assay [6]; 3.8% in [7]. For the same compound, the results for the inhibition in assay [8], in [9] and in assay [10] were 0.08%, -2.04% and -1.87%, respectively.
In the case of `CS(=O)(=O)CCN(CC#N)Cc1ccc(-c2ccc3ncnc(Nc4ccc(OCc5cccc(F)c5)c(Cl)c4)c3c2)o1`, the inhibition in assay [1] worked out at 6.45%; in assay [2], 1.47%; in assay [3], 2.48%; in assay [4], 3.85%; in [5], 9.33%; in assay [6] it was 0.24%. Besides, the inhibition was 2.76% in [7], 1.02% in assay [8], 3.35% in [9] and 2.36% in assay [10].
As for `Cc1cc(O)cc(C)c1/C=C/c1cncc(-c2nn[nH]n2)c1`, the inhibition in [1] stood at 49.5%; in assay [2], 6.95%; in [3], 33.8%; in assay [4], 12.8%; in assay [5], 12.1%; in assay [6], 1.14%. The inhibition in assay [7] came out at 9.47%; in assay [8] it was 8.88%; in [9], 9.42%; in [10], 3.32%.
In the case of `COc1ccccc1Nc1ncc(-c2ccccc2)o1`, the inhibition in assay [1] is 47.7%; in assay [2], 3.68%; in [3] it was 5.01%; in assay [4] it was 0.49%; in [5], 11.1%; in assay [6], 5.4%. The inhibition in assay [7] is 6.88%; in [8] it was 3.68%; in assay [9], 5.75%; in assay [10], 9.37%.
As to `[O-][S+]1CCN(Cc2ccc(-c3ccc4ncnc(Nc5ccc(OCc6ccccc6)c(F)c5)c4c3)o2)CC1`, the inhibition in assay [1] was 3.24%; in assay [2], 0.91%; in assay [3], 1.11%; in assay [4] it was 2.85%; in assay [5], -2.53%; in assay [6], 6.29%. The inhibition turned out to be 9.08% in assay [7], 8.58% in assay [8], 5.31% in [9] and 1.94% in assay [10].
As for `COc1ccc2cc(-c3c(-c4ccncc4)nc(-c4ccc([S+](C)[O-])cc4)n3C)ccc2c1` (centres undefined), the inhibition in [1] came to 4.23%; in assay [2] it was 2.23%; in assay [3] it was 1.18%; in assay [4] it was 3.6%; in assay [5], 4.13%; in [6] it was 4.55%. In addition, the inhibition in [7] is 8.7%; in [8] it was 3.54%; in [9], -0.15%; in assay [10], 5.77%.
Regarding `Cc1nn(C)c2cc(N(C)c3ccnc(Nc4cccc(S(N)(=O)=O)c4)n3)ccc12`, the inhibition in assay [1] was found to be 61.6%; in assay [2] it was 3.71%; in assay [3] it was 11.6%; in assay [4], 9.35%; in assay [5], 17.8%; in assay [6], 11.9%. Moreover, the inhibition in [7] worked out at 39%; in assay [8] it was 5.4%; in [9], 34.2%; in [10] it was 12.6%.
`COc1cc2c(cc1Nc1nc(N3CCc4ccccc43)c3cc[nH]c3n1)N(C(=O)CN(C)C)CC2`: the inhibition amounted to 3.27% in [1]; 0.34% in assay [2]; 0.69% in assay [3]; 59.7% in assay [4]; 90% in assay [5]; 3.49% in assay [6]. Also, the inhibition in assay [7] came to 9.16%; in assay [8] it was 0.54%; in assay [9] it was 4.92%; in assay [10], 1.4%.
Take `CN(C)c1cc2c(Nc3ccc4nc(Cc5ccccc5)[nH]c4c3)ncnc2cn1`: the inhibition was 12.1% in [1]; -0.33% in [2]; 3.88% in [3]; 15.7% in assay [4]; 11.8% in assay [5]; 7.21% in [6]. Besides, the inhibition in assay [7] was determined as 13.2%; in assay [8], 3.89%; in assay [9], 7.59%; in [10] it was 6.91%.
Regarding `COc1ccc(COc2ccc(Cc3cnc(N)nc3N)cc2OC)cc1`, the inhibition in assay [1] is 10%; in assay [2], -0.22%; in [3], 2.07%; in assay [4], -3.39%; in assay [5], -2.43%; in assay [6] it was 9.65%. In addition, the inhibition in assay [7] was found to be 9.77%; in [8], 6.53%; in assay [9], 9.69%; in [10] it was 12.4%.
Turning to `CC(=O)Nc1cccc(C#Cc2cncnc2Nc2ccc(OCc3cccc(F)c3)c(Cl)c2)n1`, the inhibition in assay [1] was 9.6%; in assay [2], 0.61%; in [3], 1.2%; in [4], -2.77%; in [5], 8.14%; in [6], -1.11%. For the same compound, the inhibition in assay [7] worked out at 2.59%; in [8], 0.14%; in assay [9], 10.2%; in [10] it was 0.37%.
Regarding `CC(C)=Cc1cccc2c1/C(=N/Nc1ccc(S(N)(=O)=O)cc1)C(=O)N2`, the inhibition was determined as 62.6% in [1]; 1.44% in assay [2]; 5.49% in assay [3]; 3.24% in assay [4]; 27.5% in assay [5]; 14.8% in assay [6]. The inhibition in assay [7] worked out at 60.7%; in assay [8] it was 16.4%; in assay [9] it was 67.4%; in assay [10], 6.44%.
